From PubChem BioAssay (NCATS)
Results filed as inconclusive are left out. Entries that show only a call come without a potency. Calls of active or inactive are those of the source. Calls follow the shape of the dose curve; as a rule, active = well fitted inhibition curve with a large enough effect; inconclusive = small, poorly fitted or top-dose-only effect; inactive = no such curve, though single readings can be large or run the other way.

Test system: Zika virus NS2B-NS3 protease (linked construct)
Test: Primary screen NINDS Rhodamine qHTS for Zika virus inhibitors (AID 1347160); also: nearly all actives have a fitted effect of over 55% in size
Conditions: purified NS2B-NS3 protease, Rhodamine110 substrate fluorescence; series mostly up to 57.1 µM
In short: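 In 10 mM Tris-HCl pH 8.0 containing 0.01% Tween 20, linked NS2B-NS3 protease (25 nM final) is exposed to test compounds for 15 min. Cleavage of 1.5 microM Rhodamine110 substrate is tracked by fluorescence over 15 min.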

| SMILES | Potency |
| --- | --- |
| O=C1C(Cc2ccc(O)cc2)N2C(=O)CCN(C(=O)NCc3ccccc3)C2CN1Cc1cccc2ccccc12 (stereo not drawn) | inactive |
| O=C1COc2nccc(-c3ccccc3F)c2CN1Cc1cc(C(F)(F)F)cc(C(F)(F)F)c1 | inactive |
| CCOc1ccc(S(=O)(=O)N2CCCCCC2)c2ccccc12 | inactive |
| Cn1ccc(NC(=O)c2cc(Oc3ccc(C(=O)N4CCC4)c(F)c3)c3c(c2)OC(C)(C)C3)n1 | inactive |
| C=C[C@](C)(O)CC[C@H]1C(C)=CC(=O)[C@H]2C(C)(C)CCC[C@]12C | inactive |
| CO[C@@H]1CC(OC2CCC3(C)C(CCC45CCC(C6=CC(=O)OC6)C(C)(CCC43)C5=O)C2)O[C@H](C)[C@@H]1O[C@@H]1O[C@H](CO[C@@H]2O[C@H](CO)[C@@H](O)[C@H](O)[C@H]2O)[C@@H](O)[C@H](O)[C@H]1O (stereo partly drawn) | inactive |
| C/C=C/[C@@H]1C=C[C@@H]2C[C@H](C)CC[C@H]2[C@]1(C)/C(O)=C1/C(=O)[C@@H](CO)N(C)C1=O | inactive |
| C/C=C/C=C/C(=O)O[C@@H]1C=C2COC(=O)[C@]2(O)[C@@]2(C)CCCC(C)(C)[C@H]12 | inactive |
| CN(C)c1cccc(Oc2cnc(Nc3cccc(O)c3)nc2)c1 | inactive |
| O=S(=O)(NCc1ccccn1)c1ccc(Br)c2ccccc12 | inactive |
| CS/C=C/C(=O)O[C@@H]1CCC2=CC(=O)C(=C(C)C)C[C@]2(C)[C@H]1C | inactive |
| Nc1nc2c(nc(Br)n2[C@@H]2O[C@@H]3COP(=O)(O)O[C@H]3[C@H]2O)c(=O)[nH]1 | inactive |
| Cc1cc(F)ccc1[C@H]1C[C@@H](N2CCN3C(=O)CC[C@H]3C2)CCN1C(=O)N(C)[C@H](C)c1cc(C(F)(F)F)cc(C(F)(F)F)c1 | inactive |
